Over roughly 16,000 sequences, “rpm ratio (pull-down/input)” has its median near 0.5; the highest 2% begin near 5.5. The full list was thinned out, with the highest values kept by preference.
Molecular target: T1, MBP-FoxP3dN (Mus musculus, UniProt Q99JB6 188-423)
T1 sequence: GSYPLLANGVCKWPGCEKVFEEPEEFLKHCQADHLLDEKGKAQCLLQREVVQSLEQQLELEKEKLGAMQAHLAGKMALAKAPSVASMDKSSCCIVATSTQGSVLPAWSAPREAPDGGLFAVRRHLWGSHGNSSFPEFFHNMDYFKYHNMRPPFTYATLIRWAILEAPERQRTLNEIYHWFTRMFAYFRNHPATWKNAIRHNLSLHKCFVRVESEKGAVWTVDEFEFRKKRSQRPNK
Assay: PD-seq (MBP pull-down with sequencing); 20 mM Tris-HCl pH 7.5, 100 mM NaCl, 1.5 mM MgCl2, 0.4 uM protein, 0.1 uM dsDNA library, 30 min, room temperature, amylose pull-down; high values mean tight binding
Conditions: protein: recombinant; tags: His6-MBP; chain copies: 2; dsDNA, one strand shown
Procedure, shortened: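 E. coli-expressed mouse FoxP3 or FoxP1 fragment, N-terminus removed and tagged with His6-MBP, was used at 0.4 µM against 0.1 µM of a Klenow-filled degenerate double-stranded DNA library. After 30 min at room temperature in Tris pH 7.5 buffer with NaCl and MgCl2, complexes were pulled down on amylose resin and washed three times. Binding is pull-down over input reads-per-million enrichment from pooled replicates of the proteinase K-released, PCR-barcoded, Illumina-sequenced DNA.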

Sequence | binding signal
GATGATTGTTCTCCCAGCTGATGAATTTGGCTGTTCGAGTAAACAAATTTTCCTAATCTTTCTGTTCAAGCGCCATCTAC | 1.17 RPM ratio (pull-down/input)
GATGATTGTTCTCCCAGCTGATGAATTCAACTGATCGAGTAAACAAATTTTCCTAATCTTTCTGTTCAAGCGCCATCTAC | 0.332 RPM ratio (pull-down/input)
GATGATTGTTCTCCCAGCTGATGAATTCTATATATCGAGTAAACAAATTTTCCTAATCTTTCTGTTCAAGCGCCATCTAC | 1.18 RPM ratio (pull-down/input)
GATGATTGTTCTCCCAGCTGATGAATTTTTTGTGTCGAGTAAACAAATTTTCCTAATCTTTCTGTTCAAGCGCCATCTAC | 0.531 RPM ratio (pull-down/input)
GATGATTGTTCTCCCAGCTGATGAATTGGTAGCCTCGAGTAAACAAATTTTCCTAATCTTTCTGTTCAAGCGCCATCTAC | 0.924 RPM ratio (pull-down/input)
GATGATTGTTCTCCCAGCTGATGAATTCATATTGTCGAGTAAACAAATTTTCCTAATCTTTCTGTTCAAGCGCCATCTAC | 1.06 RPM ratio (pull-down/input)
GATGATTGTTCTCCCAGCTGATGAATTACCGTTATCGAGTAAACAAATTTTCCTAATCTTTCTGTTCAAGCGCCATCTAC | 0.764 RPM ratio (pull-down/input)
GATGATTGTTCTCCCAGCTGATGAATTTATCTAATCGAGTAAACAAATTTTCCTAATCTTTCTGTTCAAGCGCCATCTAC | 0.706 RPM ratio (pull-down/input)
GATGATTGTTCTCCCAGCTGATGAATTTTTGCAATCGAGTAAACAAATTTTCCTAATCTTTCTGTTCAAGCGCCATCTAC | 3.95 RPM ratio (pull-down/input)
GATGATTGTTCTCCCAGCTGATGAATTGCCCCCTTCGAGTAAACAAATTTTCCTAATCTTTCTGTTCAAGCGCCATCTAC | 0.413 RPM ratio (pull-down/input)
GATGATTGTTCTCCCAGCTGATGAATTGTGCACCTCGAGTAAACAAATTTTCCTAATCTTTCTGTTCAAGCGCCATCTAC | 2.92 RPM ratio (pull-down/input)
GATGATTGTTCTCCCAGCTGATGAATTGGGACTGTCGAGTAAACAAATTTTCCTAATCTTTCTGTTCAAGCGCCATCTAC | 0.673 RPM ratio (pull-down/input)
GATGATTGTTCTCCCAGCTGATGAATTTTTTGTCTCGAGTAAACAAATTTTCCTAATCTTTCTGTTCAAGCGCCATCTAC | 0.367 RPM ratio (pull-down/input)
GATGATTGTTCTCCCAGCTGATGAATTTCTGTGATCGAGTAAACAAATTTTCCTAATCTTTCTGTTCAAGCGCCATCTAC | 0.408 RPM ratio (pull-down/input)
GATGATTGTTCTCCCAGCTGATGAATTTGCATCCTCGAGTAAACAAATTTTCCTAATCTTTCTGTTCAAGCGCCATCTAC | 7.55 RPM ratio (pull-down/input)
GATGATTGTTCTCCCAGCTGATGAATTGTTCGACTCGAGTAAACAAATTTTCCTAATCTTTCTGTTCAAGCGCCATCTAC | 0.414 RPM ratio (pull-down/input)
GATGATTGTTCTCCCAGCTGATGAATTTCTCGCATCGAGTAAACAAATTTTCCTAATCTTTCTGTTCAAGCGCCATCTAC | 0.861 RPM ratio (pull-down/input)
GATGATTGTTCTCCCAGCTGATGAATTAAACGCATCGAGTAAACAAATTTTCCTAATCTTTCTGTTCAAGCGCCATCTAC | 1.19 RPM ratio (pull-down/input)
GATGATTGTTCTCCCAGCTGATGAATTCTGTATTTCGAGTAAACAAATTTTCCTAATCTTTCTGTTCAAGCGCCATCTAC | 4.09 RPM ratio (pull-down/input)
GATGATTGTTCTCCCAGCTGATGAATTCGTTTCCTCGAGTAAACAAATTTTCCTAATCTTTCTGTTCAAGCGCCATCTAC | 1.76 RPM ratio (pull-down/input)

Sequence | binding signal
GATGATTGTTCTCCCAGCTGATGAATTGCGCATTTCGAGTAAACAAATTTTCCTAATCTTTCTGTTCAAGCGCCATCTAC | 8.05 RPM ratio (pull-down/input)
GATGATTGTTCTCCCAGCTGATGAATTCTTTGTCTCGAGTAAACAAATTTTCCTAATCTTTCTGTTCAAGCGCCATCTAC | 0.413 RPM ratio (pull-down/input)
GATGATTGTTCTCCCAGCTGATGAATTAGCTGTCTCGAGTAAACAAATTTTCCTAATCTTTCTGTTCAAGCGCCATCTAC | 2.44 RPM ratio (pull-down/input)
GATGATTGTTCTCCCAGCTGATGAATTCCGCCATTCGAGTAAACAAATTTTCCTAATCTTTCTGTTCAAGCGCCATCTAC | 5.49 RPM ratio (pull-down/input)
GATGATTGTTCTCCCAGCTGATGAATTTAGCCATTCGAGTAAACAAATTTTCCTAATCTTTCTGTTCAAGCGCCATCTAC | 4.73 RPM ratio (pull-down/input)
GATGATTGTTCTCCCAGCTGATGAATTGTTTGCCTCGAGTAAACAAATTTTCCTAATCTTTCTGTTCAAGCGCCATCTAC | 5.67 RPM ratio (pull-down/input)
GATGATTGTTCTCCCAGCTGATGAATTGTGTGCATCGAGTAAACAAATTTTCCTAATCTTTCTGTTCAAGCGCCATCTAC | 2.8 RPM ratio (pull-down/input)
GATGATTGTTCTCCCAGCTGATGAATTGCATTATTCGAGTAAACAAATTTTCCTAATCTTTCTGTTCAAGCGCCATCTAC | 3.3 RPM ratio (pull-down/input)
GATGATTGTTCTCCCAGCTGATGAATTGCATGTGTCGAGTAAACAAATTTTCCTAATCTTTCTGTTCAAGCGCCATCTAC | 2.29 RPM ratio (pull-down/input)
GATGATTGTTCTCCCAGCTGATGAATTGCTGCTCTCGAGTAAACAAATTTTCCTAATCTTTCTGTTCAAGCGCCATCTAC | 0.662 RPM ratio (pull-down/input)
GATGATTGTTCTCCCAGCTGATGAATTGTTTTGATCGAGTAAACAAATTTTCCTAATCTTTCTGTTCAAGCGCCATCTAC | 4.03 RPM ratio (pull-down/input)
GATGATTGTTCTCCCAGCTGATGAATTACCATAATCGAGTAAACAAATTTTCCTAATCTTTCTGTTCAAGCGCCATCTAC | 0.448 RPM ratio (pull-down/input)
GATGATTGTTCTCCCAGCTGATGAATTCAATTGTTCGAGTAAACAAATTTTCCTAATCTTTCTGTTCAAGCGCCATCTAC | 3.36 RPM ratio (pull-down/input)
GATGATTGTTCTCCCAGCTGATGAATTCGCATCCTCGAGTAAACAAATTTTCCTAATCTTTCTGTTCAAGCGCCATCTAC | 5.74 RPM ratio (pull-down/input)
GATGATTGTTCTCCCAGCTGATGAATTCGTCACGTCGAGTAAACAAATTTTCCTAATCTTTCTGTTCAAGCGCCATCTAC | 1.77 RPM ratio (pull-down/input)
GATGATTGTTCTCCCAGCTGATGAATTTGTAGTATCGAGTAAACAAATTTTCCTAATCTTTCTGTTCAAGCGCCATCTAC | 5.7 RPM ratio (pull-down/input)
GATGATTGTTCTCCCAGCTGATGAATTGTGTAATTCGAGTAAACAAATTTTCCTAATCTTTCTGTTCAAGCGCCATCTAC | 3.19 RPM ratio (pull-down/input)
GATGATTGTTCTCCCAGCTGATGAATTAGGGGTTTCGAGTAAACAAATTTTCCTAATCTTTCTGTTCAAGCGCCATCTAC | 0.738 RPM ratio (pull-down/input)
GATGATTGTTCTCCCAGCTGATGAATTGACGCATTCGAGTAAACAAATTTTCCTAATCTTTCTGTTCAAGCGCCATCTAC | 5.74 RPM ratio (pull-down/input)
GATGATTGTTCTCCCAGCTGATGAATTGTTATTATCGAGTAAACAAATTTTCCTAATCTTTCTGTTCAAGCGCCATCTAC | 5.54 RPM ratio (pull-down/input)

Reference: article PMC12820563, “FoxP3 forms a head-to-head dimer in vivo and stabilizes its multimerization on adjacent microsatellites”
